Values joined by “and” are separate entries in the source; they are usually repeats but may differ in a detail not shown here. Equal entries are not always repeated. Values without a mark were called inactive. Active and inactive are the calls of the source.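 Rule for the calls, unless noted: active = z-score of at least 1.8 in each of two replicates, scored against plate mean and spread of sample wells; inactive = the rest.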

Consider 24 compounds from PubChem BioAssay.

Test [1] addresses NAD(+) hydrolase SARM1 (Homo sapiens) (UniProt Q6SZW1). In words: blocking NAD cleavage by SARM1 SAM-TIR – cell lysate, NAD-Glo luminescence (AID 1508614;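 active = compound whose remaining NAD level is above about 45 nM, limit read from the data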;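 note: higher remaining NAD means stronger inhibition of SARM1 NADase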). To be noted: SAM-TIR HEK293T lysate NADase, at 1 µM, active compounds read high.
Test [2] has as its target Mitogen-activated protein kinase 7 (Homo sapiens) (UniProt Q13164). In words: Gal4-ERK5 driven luciferase induction – cell-based, HTS, primary screen (AID 1508626;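 active = luciferase signal above three times the same-plate solvent-only control wells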;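 note: luciferase driven by Gal4-ERK5 fusion binding five Gal4 sites before minimal TATA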). To be noted: HeLa Gal4-ERK5 transactivation, 18 h, at 5 µM, active compounds read high.
Test [3] can be described thus: galactose survival enhancers in mitochondrial complex I cybrids – cell-based, galactose medium, ATP luminescence, primary screen (AID 1645843).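 Note: positive z means more ATP and so rescue of galactose-driven cybrid death.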 To be noted: complex I mutant cybrid cells, 72 h, active compounds read high.

Chain of NAD(+) hydrolase SARM1 (Homo sapiens) (Q6SZW1 whole entry, looked up, the tested form may be a part): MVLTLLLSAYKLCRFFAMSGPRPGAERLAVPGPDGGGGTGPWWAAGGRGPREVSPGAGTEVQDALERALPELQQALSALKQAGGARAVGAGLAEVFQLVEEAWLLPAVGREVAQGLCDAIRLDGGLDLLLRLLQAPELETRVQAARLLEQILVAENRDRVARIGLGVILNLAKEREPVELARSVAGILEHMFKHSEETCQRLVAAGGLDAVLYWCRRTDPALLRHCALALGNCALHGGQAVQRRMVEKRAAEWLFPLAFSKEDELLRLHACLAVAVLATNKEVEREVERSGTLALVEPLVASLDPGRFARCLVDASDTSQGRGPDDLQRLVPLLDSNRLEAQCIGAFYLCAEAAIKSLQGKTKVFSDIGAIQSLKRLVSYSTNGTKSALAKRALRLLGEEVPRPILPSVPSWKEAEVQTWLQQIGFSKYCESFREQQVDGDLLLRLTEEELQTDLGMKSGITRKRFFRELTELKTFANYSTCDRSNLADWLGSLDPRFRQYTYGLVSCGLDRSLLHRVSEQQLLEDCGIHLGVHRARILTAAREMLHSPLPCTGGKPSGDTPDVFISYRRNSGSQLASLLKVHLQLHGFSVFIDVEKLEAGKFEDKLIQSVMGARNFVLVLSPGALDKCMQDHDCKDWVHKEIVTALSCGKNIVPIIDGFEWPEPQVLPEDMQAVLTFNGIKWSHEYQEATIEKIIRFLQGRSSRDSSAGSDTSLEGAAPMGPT
Chain of Mitogen-activated protein kinase 7 (Homo sapiens) (Q13164 whole entry, looked up, the tested form may be a part): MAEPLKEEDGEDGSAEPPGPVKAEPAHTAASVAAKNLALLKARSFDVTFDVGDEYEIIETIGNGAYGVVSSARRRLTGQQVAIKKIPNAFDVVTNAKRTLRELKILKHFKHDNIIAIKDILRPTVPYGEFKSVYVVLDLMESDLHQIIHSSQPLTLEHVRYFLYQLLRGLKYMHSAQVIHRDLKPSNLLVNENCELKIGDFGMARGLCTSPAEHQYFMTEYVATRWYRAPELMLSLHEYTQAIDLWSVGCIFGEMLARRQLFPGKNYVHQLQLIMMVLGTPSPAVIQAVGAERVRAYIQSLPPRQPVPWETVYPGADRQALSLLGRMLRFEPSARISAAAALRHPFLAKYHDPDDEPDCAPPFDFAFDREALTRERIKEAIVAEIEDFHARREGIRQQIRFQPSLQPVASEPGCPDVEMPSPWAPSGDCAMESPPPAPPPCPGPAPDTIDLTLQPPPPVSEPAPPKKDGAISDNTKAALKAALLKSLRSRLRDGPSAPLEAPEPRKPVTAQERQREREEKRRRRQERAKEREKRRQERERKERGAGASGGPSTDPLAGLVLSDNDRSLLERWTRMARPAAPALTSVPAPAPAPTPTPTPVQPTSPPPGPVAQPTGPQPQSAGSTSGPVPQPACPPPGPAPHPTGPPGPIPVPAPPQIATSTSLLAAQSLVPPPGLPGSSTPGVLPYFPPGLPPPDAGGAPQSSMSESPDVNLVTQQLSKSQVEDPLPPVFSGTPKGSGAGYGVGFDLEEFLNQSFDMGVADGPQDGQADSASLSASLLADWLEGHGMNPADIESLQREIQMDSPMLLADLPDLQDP

For `Cc1cc(C(C)(C)C)c(O)c(C)c1CC1=NCCN1`, the remaining NAD in test [1] was 10 nM. Further, in test [2], the luciferase signal was 28 AU. Moreover, the z-score in test [3] was 0.16 and -0.235 and 0.51.

On to `CC(=O)N[C@@H](CS)C(=O)O`, for which, in test [1], the remaining NAD was 10 nM. In addition, in test [2], the luciferase signal is 40 AU. Moreover, in test [3], the z-score is 0.55.

As for `COc1cc(NS(=O)(=O)c2ccc(N)cc2)nc(OC)n1`, the remaining NAD in test [1] is 10 nM. The luciferase signal in test [2] is 48 AU. Further, the z-score in test [3] is -0.135.

Take `CCO/C([O-])=N/c1c[n+](N2CCOCC2)no1`: the remaining NAD in test [1] was 10 nM. Further, the luciferase signal in test [2] was 56 AU. Further, the z-score in test [3] is 0.905 and 0.425.

Take `COc1ccc(CCN2CCC(Nc3nc4ccccc4n3Cc3ccc(F)cc3)CC2)cc1`: the remaining NAD in test [1] was 10 nM. The luciferase signal in test [2] was 84 AU. Besides, the z-score in test [3] is -0.615 and -2.45.

Consider `Cc1ccc(C(=O)c2ccc(CC(=O)O)n2C)cc1`, for which, in test [1], the remaining NAD was 10 nM. Further, the luciferase signal in test [2] was 84 AU. The z-score in test [3] was 1.02.

Turning to `C[C@]12CCC(=O)C=C1C=C[C@@H]1[C@@H]2CC[C@@]2(C)[C@H]1CC[C@@]21CCC(=O)O1`, the remaining NAD in test [1] was 10 nM. The luciferase signal in test [2] was 40 AU. In addition, in test [3], the z-score was -0.645.

`Nc1ccc(N=Nc2ccccc2)c(N)n1`: the remaining NAD in test [1] was 10 nM. In addition, the luciferase signal in test [2] was 464 AU (active). Moreover, the z-score in test [3] was -0.225.

With `C/C=C/c1ccc(OC)cc1`, the remaining NAD in test [1] is 10 nM. Besides, the luciferase signal in test [2] is 76 AU. The z-score in test [3] is 0.095.

Consider `C[C@]12CC[C@@H]3c4ccc(O)cc4CC[C@H]3[C@@H]1C[C@@H](O)[C@@H]2O`, for which, in test [1], the remaining NAD was 10 nM. In test [2], the luciferase signal was 64 AU. The z-score in test [3] is 0.76.

On to `CN1CCN(CCCN2c3ccccc3Sc3ccc(Cl)cc32)CC1`, for which the remaining NAD in test [1] was 10 nM. Besides, the luciferase signal in test [2] was 80 AU. Also, the z-score in test [3] was -1.35 and -1.42.

In the case of `CC(C)(Oc1ccc(Cl)cc1)C(=O)O`, the remaining NAD in test [1] was 10 nM. For the same compound, in test [2], the luciferase signal is 72 AU. Further, the z-score in test [3] was 0.98.

On to `CC1(C)S[C@@H]2[C@H](NC(=O)[C@H](N)c3ccccc3)C(=O)N2[C@H]1C(=O)O`, for which, in test [1], the remaining NAD was 10 nM. The luciferase signal in test [2] is 44 AU. Moreover, the z-score in test [3] was 0.415.

As to `Cc1[nH]c(C)c(Cl)c(=O)c1Cl`, in test [1], the remaining NAD was 10 nM. In test [2], the luciferase signal is 48 AU. Moreover, in test [3], the z-score is 0.41.

With `C=C[C@@]1(C)CC(=O)[C@]2(O)[C@@]3(C)[C@@H](O)CCC(C)(C)[C@@H]3[C@H](O)[C@H](OC(C)=O)[C@@]2(C)O1`, the remaining NAD in test [1] is 10 nM. Further, in test [2], the luciferase signal was 44 AU. Also, the z-score in test [3] was -0.315.

Regarding `CC/C(=C(/CC)c1ccc(O)cc1)c1ccc(O)cc1`, the remaining NAD in test [1] was 10 nM. Moreover, the luciferase signal in test [2] was 56 AU. Further, the z-score in test [3] was -0.645.

As to `CC(C)NC[C@@H](O)COc1cccc2ccccc12`, in test [1], the remaining NAD was 10 nM. Moreover, the luciferase signal in test [2] was 52 AU. In addition, the z-score in test [3] was 0.54.

Take `N[C@@H](Cc1ccc(O)c(O)c1)C(=O)O`: the remaining NAD in test [1] is 10 nM. The luciferase signal in test [2] was 72 AU. For the same compound, in test [3], the z-score is -0.965 and -1.59.

As to `COc1ccc2c(c1)c(CC(=O)OCC(=O)O)c(C)n2C(=O)c1ccc(Cl)cc1`, the remaining NAD in test [1] was 10 nM. Further, the luciferase signal in test [2] is 52 AU. The z-score in test [3] was 0.565.

Take `COc1ccnc(CS(=O)c2nc3ccc(OC(F)F)cc3[nH]2)c1OC` (configuration not stated): the remaining NAD in test [1] was 10 nM. Moreover, the luciferase signal in test [2] was 56 AU. Moreover, the z-score in test [3] was 1.18.

`CC(=O)OCC1=C(C(=O)O)N2C(=O)[C@@H](NC(=O)Cc3cccs3)[C@H]2SC1`: the remaining NAD in test [1] is 10 nM. The luciferase signal in test [2] is 52 AU. Further, the z-score in test [3] is 0.015.

For `CN1CCC[C@@H]1CCO[C@](C)(c1ccccc1)c1ccc(Cl)cc1`, the remaining NAD in test [1] was 10 nM. Moreover, the luciferase signal in test [2] was 32 AU. In addition, the z-score in test [3] is -0.775 and -1.7.

Regarding `COC(=O)Nc1nc2ccc(Sc3ccccc3)cc2[nH]1`, the remaining NAD in test [1] is 10 nM. Also, the luciferase signal in test [2] was 36 AU. Further, the z-score in test [3] was -1.72.

Consider `O=C1NCC2(CCN(CCc3ccccc3)CC2)O1`, for which the remaining NAD in test [1] is 10 nM. Besides, in test [2], the luciferase signal is 52 AU. In test [3], the z-score was 0.155.
